Compound activity as filed in PubChem.
Sm TGR block: blocks Schistosoma mansoni thioredoxin glutathione reductase. Potency, µM (titrated, usually from 114 µM), most hits filed as inhibitors. actives 3% (n = 360,000). purified TGR, DTNB reduction, TNB absorbance 405 nm; also: nearly all actives have a fitted effect of over 60% in size
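Kinetic colorimetric format: TGR-catalysed, NADPH-driven DTNB reduction monitored via TNB absorbance. Enzyme dispensed at 20 nM; compound exposure 15 min at room temperature before reaction start.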
Pf growth 96h: P. falciparum growth inhibition at 96 hours; P. falciparum luciferase reporter growth, 96 h; AID 504834; Potency, µM (top dose mostly 28.7 µM), hits mostly inhibitors; actives 6.9% (n = 320,000)
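Compounds incubated with erythrocytes infected by luciferase-expressing P. falciparum (2% hematocrit, 0.05% parasitemia final) for 96 hours, 37 C in 5% CO2. Growth inhibition scored as decreased luciferase luminescence.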
NS1 inh: influenza NS1 inhibition | Potency, µM (top dose mostly 46.1 µM) | actives 0.4% (n = 270,000) | AID 2326; calls by dose curve; also: actives are rising curves; nearly all actives have a fitted effect of over 50% in size
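Recovery from NS1-induced slow growth read by OD600 in budding yeast switched to galactose assay medium (pH 6.0, -URA) at 1:100 dilution. Compound 23 nl per well; the matching strain lacking NS1 serves as control.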
Pf growth 48h: P. falciparum growth inhibition at 48 hours (one generation). Potency, µM (series often up to 28.7 µM), actives largely listed as inhibitors. P. falciparum luciferase growth in erythrocytes, 48 h. actives 5.9% (n = 310,000). AID 504832
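Parasite viability was followed by luminescence of a genomically integrated firefly luciferase. Cultures held 0.1% parasitemia at 2% hematocrit (final), incubated under 5% CO2 at 37 C.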
AMA1-RON2 inh: AMA1-RON2 (P. falciparum) interaction inhibition; AlphaScreen AMA1-biotinylated RON2 peptide binding; Potency, µM (series often up to 58.2 µM), most hits filed as inhibitors; actives 0.2% (n = 360,000); AID 720542; also: nearly all actives have a fitted effect of over 45% in size
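AMA1 (3D7) with his tag at 25 nM final met compounds first, then biotinylated RON2 peptide at 25 nM; detection used donor plus acceptor beads, 10 µg/mL apiece, read by AlphaScreen after 30 min at room temperature.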
Of the large screens only hits and unclear results are named; the others gave an inactive call. In the library only some 11% were active in any assay of this set; here they are far more common. Unless noted, calls follow the shape of the dose curve; as a rule, active = well fitted curve in the direction sought with a large enough effect; inconclusive = small, poorly fitted or top-dose-only effect, or another doubt; inactive = no such curve, though single readings can be large; an effect the other way counts as inactive or inconclusive.

O=C(Cn1cnc([N+](=O)[O-])c1)Nc1cc(Oc2ccc(Cl)cc2Cl)cc([N+](=O)[O-])c1	NS1 inh inconclusive, Pf growth 48h 13.1µM
O=C1C=CC(=O)N1c1ccc(OC(F)F)cc1	Sm TGR block 0.355µM, Pf growth 96h 9.28µM
COc1cc(C(=O)NCc2ccc(S(N)(=O)=O)cc2)ccc1OCC(=O)Nc1cccc(C(F)(F)F)c1	none (no result: NS1 inh)
CCN(CC)C(=O)c1nc[nH]c1C(=O)N(CC)CC	none (no result: NS1 inh)
COC(=O)c1cc(NC(=O)c2cc3ccccc3o2)cc(C(=O)OC)c1	none
Cc1cc(C)cc(NC(=O)CCc2nc3ccccc3[nH]2)c1	Pf growth 96h 3.3µM
C[CH2][Hg][S]c1ccccc1C(=O)O	Pf growth 96h 1.2µM, Pf growth 48h 1.9µM (no result: Sm TGR block, NS1 inh)
O=[N+]([O-])c1cnc2ccccc2c1	Pf growth 96h inconclusive
COc1ccccc1Nc1nnc(SCC(=O)NC2CC2)s1	Pf growth 96h inconclusive, Pf growth 48h inconclusive (no result: NS1 inh)
Cc1ccc(Cl)cc1N1CCN(C(=O)c2ccc(CS(=O)Cc3ccc(Cl)cc3)o2)CC1 (stereo not given)	Sm TGR block 45µM, Pf growth 96h inconclusive
CCSc1nc(N)c(C#N)c(-c2ccco2)c1C#N	Pf growth 96h inconclusive
Cc1nnc(NC(=O)c2cccc(S(=O)(=O)N(C)c3cccc(Cl)c3)c2)s1	Pf growth 96h inconclusive, Pf growth 48h inconclusive (no result: NS1 inh)
O=C1C2CC=C(Cl)CC2C(=O)N1CC1Cc2ccccc2CO1 (stereo not given)	Sm TGR block 45µM, Pf growth 96h inconclusive (no result: Pf growth 48h)
CSc1ccccc1NC(=O)COC(=O)Cn1cc(C(F)(F)F)ccc1=O	none (no result: NS1 inh)
COc1cc(/C=C2\CC/C(=C\c3cc(OC)c(OC)c(OC)c3)C2=O)cc(OC)c1OC	Pf growth 96h 2.1µM, Pf growth 48h 2.6µM
CCc1cc2c(NCCO)ncnc2s1	none (no result: Pf growth 96h)
O=C(NCCNc1ccnc2cc(Cl)ccc12)c1ccccc1F	Pf growth 48h 0.465µM
CN1CC(=O)N2Cc3[nH]c4ccccc4c3C[C@H]2C1=O	none
Cc1ccc(C)n1-n1c(C)nc2sc3c(c2c1=O)CCCCC3	Pf growth 96h 11.7µM, Pf growth 48h 11.7µM, AMA1-RON2 inh inconclusive
CC(Sc1nnc2ccccn12)C(=O)Nc1ccc2c(c1)OCCO2 (stereo not given)	none (no result: NS1 inh)
CCOc1cc(C2NC(=O)NC(c3ccccc3)=C2C(C)=O)ccc1OC(C)=O (stereo not given)	none (no result: Sm TGR block)
OCCNCc1cc(Br)ccc1OCc1ccccc1	none
Cc1sc2ncnc(N3CCC(C(=O)Nc4ccc(Cl)c(Cl)c4)CC3)c2c1C	Pf growth 96h inconclusive, Pf growth 48h 13.1µM (no result: NS1 inh)
CC1CCc2c(C(=O)Oc3cccc(-n4cnnn4)c3)csc2C1 (stereo not given)	Pf growth 96h inconclusive, Pf growth 48h 5.9µM
O=C(Nc1ccc(Oc2ccccc2)cc1)C1CCN(S(=O)(=O)c2ccccc2)CC1	none (no result: Pf growth 96h, NS1 inh, Pf growth 48h, AMA1-RON2 inh)
Cc1cc(CSCc2ccc(Cl)cc2)no1	none
COc1cc(NC(=O)c2ccc(F)cc2)c(OC)cc1Cl	none
CCn1c(=N)n(CC(O)c2ccccc2)c2ccccc21 (stereo not given)	Pf growth 48h inconclusive
CCC(C)(C)n1nnnc1C(c1ccc2ncccc2c1)N1CCN(c2ccc(O)cc2)CC1 (stereo not given)	Sm TGR block 50µM, Pf growth 96h inconclusive, Pf growth 48h inconclusive
CC(C)C[C@H](NC(=O)c1[nH]cnc1C(=O)N[C@@H](C)C(=O)OC(C)(C)C)C(=O)OCc1ccccc1	Pf growth 96h inconclusive, Pf growth 48h inconclusive
CCNC(=O)Nc1nc2ccccc2s1	none (no result: NS1 inh)
CCN(CC)CCCN1C(=O)C(O)=C(C(=O)c2ccc(C)o2)C1c1ccc(C)o1 (stereo not given)	Sm TGR block 50µM
CN1CCN(C(=S)NC(=O)c2ccccc2Br)CC1	Pf growth 96h 1.9µM
COc1ccc(C)cc1N1C(=N)/C(=C2/Nc3ccccc3S2)C(c2ccccc2)C1=O (stereo not given)	Pf growth 48h 13µM
Cc1ccc(OCCN2CCN(C(=O)CCC(=O)Nc3nnc(CC(C)C)s3)CC2)cc1	Pf growth 96h 0.329µM, Pf growth 48h 11.7µM
Cc1ccc(-c2nnn(CC(=O)N(CC3CCCO3)C(C(=O)NC3CCCC3)c3ccc(O)cc3)n2)o1 (stereo not given)	none
Cc1ccc(C(NC(=O)Cc2cccs2)C(=O)Nc2ccc(C(C)C)cc2)cc1 (stereo not given)	none (no result: Pf growth 96h, NS1 inh, Pf growth 48h, AMA1-RON2 inh)
CCOCCCNC(=O)/C(C#N)=C/c1ccc(-c2ccc(S(=O)(=O)N3CCOCC3)cc2)o1	Sm TGR block inconclusive, Pf growth 96h 13.1µM
COc1cc(/C=C2\SC(N)=NC2=O)ccc1OCC(=O)Nc1ccccc1C	Pf growth 96h 5.2µM, Pf growth 48h 5.9µM (no result: NS1 inh)
O=C(c1ccc2c3c(cccc13)CC2)C1CCCN(C(=O)c2cc[n+]([O-])cc2)C1 (stereo not given)	Pf growth 96h 2.9µM
N#Cc1ccc(NC(=O)COC(=O)C2=COCCO2)cc1	none
Cc1ccc(O)c(Nc2c3ccccc3nc3ccccc23)c1	Sm TGR block inconclusive, Pf growth 48h inconclusive, AMA1-RON2 inh inconclusive
O=[N+]([O-])c1cnn(-c2nc(-c3cccs3)cc(C(F)(F)F)n2)c1	Pf growth 96h inconclusive, Pf growth 48h 10.4µM (no result: NS1 inh)
COc1ccc(OC)c(Nc2sc(C(=O)c3ccccc3)c(N)c2S(=O)(=O)c2ccccc2)c1	none (no result: Pf growth 96h, NS1 inh, Pf growth 48h, AMA1-RON2 inh)
O=C(CC1C(=O)NCCN1Cc1ccccc1C(F)(F)F)NC1CCCCC1 (stereo not given)	Sm TGR block 40µM
ClC(/C=N/n1cnnc1)=C/c1ccccc1	Sm TGR block inconclusive, Pf growth 96h 12µM, Pf growth 48h 12µM
CC(Cc1ccccn1)NC(=O)c1ccc(OC2CCN(Cc3ccccn3)CC2)cc1 (stereo not given)	Pf growth 96h 9.28µM
CC(C)(C)N1CSC(=S)N(Cc2ccccc2)C1	Sm TGR block inconclusive, Pf growth 96h inconclusive (no result: NS1 inh)
Cc1ccc(CCNC(=O)CC(C)CC2=NS(=O)(=O)c3ccccc3N2)cc1 (stereo not given)	Pf growth 96h inconclusive, Pf growth 48h inconclusive
Cc1ccsc1C(=O)NNC(=S)NC1CCCCC1	Pf growth 96h 9.28µM
CC(C)CN(CCNC(=O)c1cn(C)c2ccc(S(=O)(=O)N3CCCC3)cc2c1=O)CC(C)C	Pf growth 96h 9.3µM
O=C(C1CCN(S(=O)(=O)c2ccc(Cl)c(C(F)(F)F)c2)CC1)N1CCC1	Pf growth 48h inconclusive (no result: NS1 inh)
Nc1nc2sc3c(c2c(=O)s1)CCCC3	none
COC(=O)c1ccc(C2c3[nH]c4ccccc4c3C[C@H]3C(=O)N(C4CCN(Cc5ccccc5)CC4)CC(=O)N23)cc1 (stereo not given in full)	Pf growth 96h 3.3µM, Pf growth 48h 4.7µM
Cc1[nH]c2ccccc2c1C(=O)CN1CCC(C)CC1	Sm TGR block inconclusive, AMA1-RON2 inh inconclusive
c1coc(-c2nnc3sc(-c4cccs4)nn23)c1	Sm TGR block 17.8µM (no result: Pf growth 96h)
Clc1ccc(NNc2ccnc3cc(Cl)ccc23)cc1	Pf growth 96h 1.65µM, Pf growth 48h 1.65µM, AMA1-RON2 inh inconclusive
Cc1cc(=O)oc(C)c1C(=O)N1CCN(C(c2ccccc2)c2ccccc2)CC1	Sm TGR block inconclusive, Pf growth 96h 9.3µM, Pf growth 48h 13µM
CCOC(=O)C1=C(CN2CCN(c3ccccc3OC)CC2)NC(=O)NC1c1ccccc1 (stereo not given)	none (no result: Pf growth 96h, NS1 inh, Pf growth 48h, AMA1-RON2 inh)
CN(c1ccccc1)S(=O)(=O)c1cccc(C(=O)NCC(=O)Nc2ccc(F)c(F)c2F)c1	none (no result: Sm TGR block, Pf growth 96h, NS1 inh, Pf growth 48h)
COc1cc(/C=C2\CC(C(C)(C)C)C/C(=C\c3cc(OC)c(OC)c(OC)c3)C2=O)cc(OC)c1OC (stereo not given)	Pf growth 96h inconclusive, Pf growth 48h inconclusive, AMA1-RON2 inh inconclusive
O=C(NCCNC(=O)c1ccccc1O)c1ccccc1O	Pf growth 96h inconclusive
